Measurements published in PubChem BioAssay AID1508600 (Functional Genomics Laboratory (NCATS/FGL), 2020).
The whole screen tested about 53,000 sequences, of which about 3,700 (7%) were called active. Shown is part of a subset that was picked to be rich in actives. A number with no mark means an inactive call.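 How the source made its calls: active means gene knockdowns whose robust z-score for IL-1 alpha signal is at least 2 or at most -2, so actives lie on both sides; inactive means the rest.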

Assay: Components of the Cytosolic LPS Sensing Pathway: Gene Identification via Genome-wide siRNA Screen;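 further: robust z of the log signal after scaling to non-targeting control siRNA wells of the plate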
Conditions: RAW264.7 macrophages, IL-1a HTRF, actives lie on both sides, screened at 100 nM (by protocol), cells primed 5 h with Pam3CSK4 first
Procedure, shortened: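 RAW264.7; siRNA 100 nM final, RNAiMAX, 48h 37 degrees C; Pam3CSK4 5 h; LipidA + TransIT-TKO 24 h; IL-1a HTRF; CellTiter-Glo viability; robust z vs negative-control median.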

| Sequence | z-score |
| --- | --- |
| GCUGGUACAGCGUAUACCATT against Cep170b | -1.03 |
| GGGUGCAUUUUAAAUACUATT against Spred2 | 0.73 |
| GCCUGAAUUUAGUGUUAAGTT against Hnmt | 1.72 |
| GGCCAAAGUCCACACAAGUTT against Naaa | 2.12 (active) |
| GGUGUUACCCUCCUUAGAGTT against Tmem230 | -1.03 |
| GGAAAAAAUGGAAAACUGGTT against Polr1b | -0.965 |
| GGAUCAAAAAAAAACUGGATT against Sinhcaf | 1.19 |
| GGCUUUCUUUUUGAAAGAATT against Arhgap10 | 0.78 |
| CCAAUGAGAGUUCUAUGAUTT against Cxxc4 | -0.192 |
| GCAUCACUGGAUUGUGGAUTT against Tm9sf2 | 0.188 |
| GGUUCCUACGAGUUCACUGTT against B130024G19Rik | -2.76 (active) |
| GGAGAAAGCCAAAUUUAACTT against Slc17a6 | 0.103 |
| GGAAUGGUCCCUCCAAUGATT against Prpf40b | 2.38 (active) |
| GGUCAAAAGACUGUACAUATT against Timm8a2 | 2.07 (active) |
| CCUGCUAUGUAAUAUAGAUTT against Eef2k | 0.0542 |
| GGUCAUCAUGAGCCCAUGUTT against Olfr1341 | -1.72 |
| GCAGAGUGUGGUUAGUGGGTT against Cobl | -0.218 |
| GCUAUCCUCAAUUGCACACTT against Atxn3 | 1.49 |
| CCACUAAAAUCUUACUGGATT against Scn7a | 0.671 |
| GGAAACCAUCUUUGAACUUTT against Specc1l | 0.54 |
| GGAGAAAAGGGUGCUGAAGTT against Ybx3 | 2.85 (active) |
| CCCUUCUCACUAACAUACATT against Dach1 | 1.18 |
| CCUUUGGUAAUCUCCAAAATT against Amph | 0.862 |

| Sequence | z-score |
| --- | --- |
| GGUGCAGUUUAAGAGAGAATT against Tmcc3 | -0.224 |
| GGUCUCCCUUCAGUAUGAGTT against Cela3b | -0.602 |
| GGGCUAAAUUAAGCUUCUATT against Sowahd | -0.707 |
| GCGCACACCCUACUUGAUUTT against Pcdh20 | 1.08 |
| GGAUGCCAGAAGAAUAUUCTT against Pnlip | 2.43 (active) |
| GGAAAAGUACACAAAGACCTT against Nkx2-1 | 2.16 (active) |
| CCUUCGUAGCCUGUAUCAUTT against Myadm | -0.173 |
| GGUCACUUCCUUAAUUUUATT against Disc1 | -1.62 |
| GGUGAAAGACACUUGAAUUTT against Cdk2 | 0.625 |
| CCUACCAUACCAUGAGCAGTT against Pou4f3 | 1.52 |
| GGAAAUGUACCUGUUUGUUTT against Dnase1l2 | 0.928 |
| GGUCAGAAAAGUAUGUUGGTT against Naip5 | 0.208 |
| GGAAAAAUCAGUUUCGUCUTT against Dgkq | 0.305 |
| GGUAGCACUUUGUAUUUUATT against Spg7 | 0.575 |
| GGUGUACCCAGUACUGCCATT against Cdk2 | 0.57 |
| GGUUACAUAUCAGUUGAAATT against Slc35a3 | 0.032 |
| GGCAGAAACCCUUCUAUGUTT against Bmp8a | -1.55 |
| GGAACUUUUUCAGAGCUCUTT against Senp3 | -1.6 |
| GCACAAGCGAUGGGUUAACTT against Fkbp1a | -0.708 |
| GGCUAUAAAAGCACAGUUUTT against Slc25a26 | -0.61 |
| GGUUAGCUUCUUAAAACCATT against Adcy10 | -0.605 |
| GGUUGUGAACAGUCCACCCTT against Ski | 0.461 |
| GGCCGACUUGAUCAAUAACTT against Hsp90aa1 | -0.164 |

| Sequence | z-score |
| --- | --- |
| UCAGCUGGUUUUAAUCUCUTT against Olfr1029 | -0.193 |
| GGAGAAUCUUAGAGAUUAUTT against Pramel1 | 0.722 |
| GACACCUACUUCAUUGGCCTT against Olfr1245 | -1.23 |
| GGCGAUUUCAACUGAAAAUTT against Jakmip1 | 0.548 |
| GGUACUUUUACUCCCGAAGTT against Lgals3bp | -2.05 (active) |
| GGUGGAAUUUUCAACUUACTT against Nkx3-1 | 5.36 (active) |
| GCUAAGUUCCAAGGCGACCTT against Serpinh1 | 2.77 (active) |
| GGAGUUCAACUAGAUGUGGTT against Bcl2l13 | -1.2 |
| GGAGUUGAUUGAGGUAAAGTT against Mettl3 | -1.83 |
| GGUAUUUCUUUGUGGUGCUTT against Ptch2 | 1.45 |
| GGAAAACCAGCUAAUUAUCTT against Ptger3 | -0.23 |
| GGAGAGCGAAGAAAAAAUGTT against Birc2 | -0.852 |
| GGUGGAUAUUCCAUCUAUUTT against Snx14 | 2.76 (active) |
| CCUUUGCCUAUGUUUACCATT against Ropn1l | 0.851 |
| GGAUUCCUGAUUUCUUCAUTT against Snip1 | 0.915 |
| GGCAAUGCACUUAUAACUCTT against Olfr118 | 0.389 |
| GGAUAGAAAACAGUAUCUGTT against Fggy | 1.07 |
| GGACGUGGGCUCUCUAGAUTT against S100a13 | 1.81 |
| CCACCACAGCUGAAGUCAGTT against Fen1 | -1.08 |
| GGCUGUGGAAUGACACCAATT against Sars2 | -1.01 |
| GGACUAAUUGGCCUCUGCUTT against Rpl22l1 | 0.638 |
| CCUAUUGAGUCAUCCAUCGTT against Utp25 | -0.586 |
| CCCAUCAAAAGAAUCCACATT against Snrnp70 | -2.51 (active) |
